Source: PubChem BioAssay (NCI)
The panel holds about 83,000 compounds, 20% with a hit somewhere; the sample as a whole holds those more often.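 A percent growth of 40 corresponds to 60% growth inhibition; 0 means no net growth; -100 means all cells died. Active threshold: below 10.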 Active and inactive are the calls of the source.

Tested on: KM12 colon
Assay: NCI-60 one-dose screen, 48 h (100 = growth as untreated, 0 = no growth, -100 = all killed)
Details: 10 µM

Question: `COc1ccc2c3nc4cc(C)c(C)cc4nc3n(CCN(C)C)c2c1` was tested. Which growth did it give?
Answer: The growth was -18% (active).

Question: Which growth does the source give for `O=C(CSc1nnc(-c2c[nH]c3ccccc23)n1-c1ccccc1)c1ccc(Br)cc1` here?
Answer: Its growth is 34.6% (inactive).

Question: For `OCc1[nH]nc2cc(Nc3ncc4ccc(Br)c(OC5CCC(O)CC5)c4n3)ccc12` (stereo not drawn), which growth is on record?
Answer: The growth was 2.85% (active).

Question: `Cc1cc(C)nc(NS(=O)(=O)c2ccc(N/C(N)=N/c3nccc(-c4ccccc4)n3)cc2)n1` was tested. Which growth did it give?
Answer: Its growth is 78.8% (inactive).

Question: For `N#Cc1c(NC(=O)c2ccc(C(O)(C(F)(F)F)C(F)(F)F)cc2)sc2c1CCC(=O)C2`, which growth is on record?
Answer: Its growth is -53.8% (active).

Question: For `N#Cc1ccc(-c2nn(-c3ccc(C(=O)O)cc3)cc2CNc2cc(Cl)cc(C(F)(F)F)c2)cc1`, which growth is on record?
Answer: The growth was 4.92% (active).

Tested on: MDA-MB-468 breast
Assay: as above
Details: 10 µM

Question: For `O=C(NO)c1ccc(-c2nc3ccc4[nH]ncc4c3c3c2CCCC3)cc1`, which growth is on record?
Answer: The growth was -90.3% (active).

Question: For `O=C(CNc1nc(-c2ccccc2)cs1)Nc1ccc(Cl)cc1`, which growth is on record?
Answer: Its growth is -81.2% (active).

Question: Which growth does the source give for `COc1cc2c3c(n(CCCN4CCOCC4)c(=O)c2cc1OC)-c1nc2c(cc1C3=O)OCO2` here?
Answer: Its growth is -29% (active).

Question: With `Cc1ccc(/C=C/C(=O)c2ccc(NC(=O)CSc3nnc(-c4c[nH]c5ccccc45)n3-c3ccccc3)cc2)c(C)c1` as the molecule, how does the growth read?
Answer: Its growth is 22% (inactive).

Question: Which growth does the source give for `O=C(CN1CCN(c2ncnc3c2cnn3-c2ccccc2)CC1)Nc1nncs1` here?
Answer: The growth was -39.8% (active).

Question: How did the growth turn out when `CC(=O)Oc1ccccc1C(=O)Oc1ccc(C(=O)/C=C/c2ccncc2)cc1` was run?
Answer: Its growth is -59.3% (active).

Question: Which growth does the source give for `O=C(NC(=S)N1CCN(c2ncnc3c2cnn3-c2ccccc2)CC1)c1ccc(Cl)cc1` here?
Answer: The growth was 64.6% (inactive).

Question: How did the growth turn out when `C/C(=N\N=C\c1ccc(N(C)C)cc1)c1ccc2c(c1)Nc1ccccc1S2` was run?
Answer: The growth was 8.43% (active).

Question: Which growth does the source give for `COC(=O)C[C@](O)(CCCC(C)(C)O)C(=O)O[C@H]1C(OC)=C[C@@]23CCC(=O)N2CCc2cc4c(cc2[C@@H]13)OCO4` here?
Answer: Its growth is 81.1% (inactive).

Question: Which growth does the source give for `CN1CCN(Cc2ccc(NC(=O)c3cncc(C#Cc4cnc5ccc(N[C@H]6CCOC6)nn45)c3)cc2C(F)(F)F)CC1` here?
Answer: Its growth is -94% (active).

Question: How did the growth turn out when `CCOc1ccc(/C=N/NC(=O)Cn2nc(Cc3ccc([N+](=O)[O-])cc3)c3onc(C)c3c2=O)cc1` was run?
Answer: The growth was -30.7% (active).

Question: Which growth does the source give for `CN1CCN(c2ccc(C(=O)/C=C/c3ccc(OC(F)F)cc3)cc2)CC1` here?
Answer: Its growth is -60.7% (active).

Question: With `COc1ccc(C2N(c3ccc(Br)cc3)N=C(C(C)=O)N2[C@H]2[C@H](OC(C)=O)O[C@H](COC(C)=O)[C@@H](OC(C)=O)[C@@H]2OC(C)=O)cc1` (stereo partly drawn) as the molecule, how does the growth read?
Answer: The growth was 72.6% (inactive).

Question: For `CCOC(=O)C1=C(N)N(c2ccccc2)C2=C(C(=O)CC(C)(C)C2)C1c1ccc(Cl)cc1` (stereo not drawn), which growth is on record?
Answer: The growth was 33.2% (inactive).

Question: For `CCCn1c(=O)c2[nH]c(-c3ccc(OCc4nc5ccc(F)cc5[nH]4)cc3)nc2n(CCC)c1=O`, which growth is on record?
Answer: Its growth is -12.7% (active).

Question: With `Cc1ccc(/C(CSc2nnc(-c3c[nH]c4ccccc34)n2-c2ccccc2)=N/O)cc1` as the molecule, how does the growth read?
Answer: Its growth is -88.8% (active).

Question: How did the growth turn out when `CN1CCN(c2ccc(C(=O)/C=C/c3cc(C(F)(F)F)ccc3Cl)cc2)CC1` was run?
Answer: Its growth is -97.6% (active).

Question: With `COc1ccc(C(=O)Nc2sc3c(c2C#N)CCC(=O)C3)cc1C(F)(F)F` as the molecule, how does the growth read?
Answer: Its growth is -38.9% (active).

Question: With `Cc1ccc(/C=C/C(=O)c2ccc(NC(=O)CSc3nnc(-c4c[nH]c5ccccc45)n3-c3ccccc3)cc2)cc1` as the molecule, how does the growth read?
Answer: The growth was 85.7% (inactive).

Question: For `COc1ccc(Nc2nc(N)n(Cc3cccc(Br)c3)n2)cc1`, which growth is on record?
Answer: The growth was -12.3% (active).

Question: With `O=C1CCC(N2Cc3cc(NC(=O)COc4ccccc4)ccc3C2=O)C(=O)N1` (stereo not drawn) as the molecule, how does the growth read?
Answer: The growth was -25.1% (active).

Question: For `O=C(/C=C/Nc1ccccc1)c1ccc2c(c1)Nc1ccccc1S2`, which growth is on record?
Answer: The growth was 61.5% (inactive).

Question: With `COc1cc2c(c(OC)c1OC)C(=O)CC(c1cccc(NC(=O)c3cccc(N)c3)c1)O2` (stereo not drawn) as the molecule, how does the growth read?
Answer: The growth was 65.6% (inactive).

Question: Which growth does the source give for `Cc1noc2c(Cc3ccc([N+](=O)[O-])cc3)nn(CC(=O)N/N=C/c3ccc(Br)cc3)c(=O)c12` here?
Answer: Its growth is 95.3% (inactive).

Question: With `COc1ccc(-c2nc(Nc3ccccc3S(N)(=O)=O)c3ccccc3n2)cc1` as the molecule, how does the growth read?
Answer: The growth was -13.4% (active).

Question: For `COc1cc(/C=C/C(=O)c2ccc(NC(=O)CSc3nnc(-c4c[nH]c5ccccc45)n3-c3ccccc3)cc2)cc(OC)c1OC`, which growth is on record?
Answer: The growth was 37% (inactive).

Question: With `O=C(CSc1nnc(-c2ccc3nc(-c4ccc(Cl)cc4)[nH]c3c2)o1)Nc1ccc(Br)cc1` as the molecule, how does the growth read?
Answer: Its growth is -4% (active).

Question: With `Cc1ccn2c(C(=O)c3ccccc3)cc(-c3cc(-c4ccc(N(C)C)cc4)c(C#N)c(N)n3)c2c1` as the molecule, how does the growth read?
Answer: Its growth is 50.7% (inactive).

Question: Which growth does the source give for `O=C1c2ccccc2C(=O)c2c1c(C(=O)c1ccc(Cl)cc1)n1c2ccc2c3ccccc3ccc21` here?
Answer: The growth was 112% (inactive).

Question: For `Cn1c(O)c(N=Nc2nc(-c3cc4ccccc4oc3=O)cs2)c2cc(Br)ccc21`, which growth is on record?
Answer: The growth was 41.8% (inactive).

Question: Which growth does the source give for `Cn1cc(-c2cc(N)n3nc(-c4c[nH]c5ccc(Br)cc45)cc3n2)c2cccnc21` here?
Answer: Its growth is -92.1% (active).

Question: Which growth does the source give for `COc1ccc2c3nc4cc(C)c(C)cc4nc3n(CCN(C)C)c2c1` here?
Answer: The growth was -10.9% (active).

Question: Which growth does the source give for `O=C(CSc1nnc(-c2c[nH]c3ccccc23)n1-c1ccccc1)c1ccc(Br)cc1` here?
Answer: Its growth is 22% (inactive).

Question: `OCc1[nH]nc2cc(Nc3ncc4ccc(Br)c(OC5CCC(O)CC5)c4n3)ccc12` (stereo not drawn) was tested. Which growth did it give?
Answer: The growth was -87.8% (active).

Question: How did the growth turn out when `Cc1cc(C)nc(NS(=O)(=O)c2ccc(N/C(N)=N/c3nccc(-c4ccccc4)n3)cc2)n1` was run?
Answer: The growth was 64.2% (inactive).

Question: With `N#Cc1c(NC(=O)c2ccc(C(O)(C(F)(F)F)C(F)(F)F)cc2)sc2c1CCC(=O)C2` as the molecule, how does the growth read?
Answer: The growth was -90% (active).

Question: `N#Cc1ccc(-c2nn(-c3ccc(C(=O)O)cc3)cc2CNc2cc(Cl)cc(C(F)(F)F)c2)cc1` was tested. Which growth did it give?
Answer: Its growth is -13.7% (active).
